Reference: PubChem BioAssay (NCATS)
Inconclusive results are not listed. The source made the active and inactive calls. Calls follow the shape of the dose curve; as a rule, active = well fitted cell-killing curve with a large enough effect; inconclusive = small, poorly fitted or top-dose-only effect, or effect the other way; inactive = flat fitted curve, though single readings scatter.

Columns and labels:
Assay in all cases: Primary qHTS to identify gynecologic anti-cancer compounds using libraries of approved drugs and bioactive compounds (AID 1345084); also: nearly all actives have a fitted effect of over 55% in size
Hek293T = conditions: Gynecologic cancer cell panel viability, ATPlite luminescence, 48 h, control line for the selectivity index; series mostly up to 57.5 µM
Procedure, shortened: (§1)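 48 h compound exposure at 37 C, 5% CO2; five-point qHTS. ATPlite luminescence readout of cell ATP.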

JEG-3 = conditions: Gynecologic cancer cell panel viability, ATPlite luminescence, 48 h; series mostly up to 57.5 µM
Procedure, shortened: as §1

OV90 = conditions: Gynecologic cancer cell panel viability, ATPlite luminescence, 48 h; series mostly up to 57.5 µM
Procedure, shortened: as §1

PA-1 = conditions: Gynecologic cancer cell panel viability, ATPlite luminescence, 48 h; series mostly up to 57.5 µM
Procedure, shortened: as §1

SKOV3 = conditions: Gynecologic cancer cell panel viability, ATPlite luminescence, 48 h; series mostly up to 57.5 µM
Procedure, shortened: as §1

Tov-21-G = conditions: Gynecologic cancer cell panel viability, ATPlite luminescence, 48 h; series mostly up to 57.5 µM
Procedure, shortened: as §1

Tov112D = conditions: Gynecologic cancer cell panel viability, ATPlite luminescence, 48 h; series mostly up to 57.5 µM
Procedure, shortened: as §1
% is scaled to controls: 0 for no effect and ±100 for the full control effect.

C[C@H]1CN(C[C@H](Cc2ccccc2)C(=O)NCC(=O)O)CC[C@@]1(C)c1cccc(O)c1
inactive: Potency (Hek293T) | Potency (JEG-3) | Potency (OV90) | Potency (PA-1) | Potency (SKOV3) | Potency (Tov-21-G) | Potency (Tov112D)

C[C@@H]1O[C@@H](O[C@H]2[C@H](O[C@H]3CC[C@@]4(C)C(CC[C@]5(C)C4CC=C4C6CC(C)(C)CC[C@]6(C(=O)O[C@@H]6O[C@H](CO[C@@H]7O[C@H](CO)[C@@H](O[C@@H]8O[C@@H](C)[C@H](O)[C@@H](O)[C@H]8O)[C@H](O)[C@H]7O)[C@@H](O)[C@H](O)[C@H]6O)CC[C@]45C)[C@]3(C)CO)OC[C@H](O)[C@@H]2O)[C@H](O)[C@H](O)[C@H]1O (stereo partly specified)
inactive: activity change, negative = cytotoxicity (Hek293T) -5.22% [at 6.55 µM] | activity change, negative = cytotoxicity (JEG-3) -11.6% [at 6.55 µM] | activity change, negative = cytotoxicity (OV90) -14.8% [at 6.55 µM] | activity change, negative = cytotoxicity (PA-1) -4.46% [at 6.55 µM] | activity change, negative = cytotoxicity (SKOV3) -11.7% [at 6.55 µM] | activity change, negative = cytotoxicity (Tov-21-G) 8.28% [at 6.55 µM] | activity change, negative = cytotoxicity (Tov112D) -13.6% [at 6.55 µM]

C/C=C(/C)C(=O)O[C@H]1C=C(C)C[C@H](OC(=O)c2ccc(O)cc2)C2[C@](O)(C(C)C)CC[C@@]21C (stereo partly specified)
inactive: Potency (Hek293T) | Potency (JEG-3) | Potency (OV90) | Potency (PA-1) | Potency (SKOV3) | Potency (Tov-21-G) | Potency (Tov112D)

COC(=O)C1=CO[C@@H](O[C@@H]2O[C@H](COC(=O)/C=C/c3cc(OC)c(O)c(OC)c3)[C@@H](O)[C@H](O)[C@H]2O)[C@@H]2C(CO)=CC[C@H]12
inactive: Potency (Hek293T) | Potency (JEG-3) | Potency (OV90) | Potency (PA-1) | Potency (SKOV3) | Potency (Tov-21-G) | Potency (Tov112D)

c1ccc(Nc2nc3c(s2)CCCc2[nH]ncc2-3)nc1
inactive: Potency (Hek293T) | Potency (JEG-3) | Potency (OV90) | Potency (PA-1) | Potency (SKOV3) | Potency (Tov-21-G) | Potency (Tov112D)

CC1CCC(=O)CC(O)C(O)CC(=O)O1 (stereo unspecified)
inactive: Potency (Hek293T) | Potency (JEG-3) | Potency (OV90) | Potency (PA-1) | Potency (SKOV3) | Potency (Tov-21-G) | Potency (Tov112D)

COC(=O)c1cc(CN2CCN(C(=N)N)CC2)cc(C(=O)N2CCN(C(=O)c3ccc(C(=N)N)cc3)CC2)c1
inactive: Potency (Hek293T) | Potency (JEG-3) | Potency (OV90) | Potency (PA-1) | Potency (SKOV3) | Potency (Tov-21-G) | Potency (Tov112D)

CC1=C(C)C(=O)OC(C(C)(O)C2CCC3C4CC=C5CC(OC6OC(COC7OC(CO)C(O)C(O)C7O)C(O)C(O)C6O)CC(O)C5(C)C4CCC32C)C1 (stereo unspecified)
inactive: Potency (Hek293T) | Potency (JEG-3) | Potency (OV90) | Potency (PA-1) | Potency (SKOV3) | Potency (Tov-21-G) | Potency (Tov112D)

COc1cc(/C=C/C(=O)O[C@H]2[C@H](OC(=O)/C=C/c3cc(OC)c(O)c(OC)c3)O[C@H](CO[C@@H]3O[C@H](CO)[C@@H](O)[C@H](O)[C@H]3O)[C@@H](O)[C@@H]2O)ccc1O
inactive: Potency (Hek293T) | Potency (JEG-3) | Potency (OV90) | Potency (PA-1) | Potency (SKOV3) | Potency (Tov-21-G) | Potency (Tov112D)

OCC1=CC[C@@H]2C=CO[C@@H](O[C@@H]3O[C@H](CO)[C@@H](O)[C@H](O)[C@H]3O)[C@H]12
inactive: Potency (Hek293T) | Potency (JEG-3) | Potency (OV90) | Potency (PA-1) | Potency (SKOV3) | Potency (Tov-21-G) | Potency (Tov112D)

C(#Cc1cccc(CN2CCOCC2)c1)CCN1CCCCC1
inactive: Potency (Hek293T) | Potency (JEG-3) | Potency (OV90) | Potency (PA-1) | Potency (SKOV3) | Potency (Tov-21-G) | Potency (Tov112D)

N#Cc1ccnc(N2C(=O)CC[C@H]2C(=O)N(c2cncc(F)c2)[C@H](C(=O)NC2CC(F)(F)C2)c2ccccc2Cl)c1
inactive: Potency (Hek293T) | Potency (JEG-3) | Potency (OV90) | Potency (PA-1) | Potency (SKOV3) | Potency (Tov-21-G) | Potency (Tov112D)

C/C=C/C1=CC2=C(CO1)C(=O)[C@](C)(O)[C@H](OC(=O)c1c(O)cc(OC)c(O)c1C)C2
inactive: Potency (Hek293T) | Potency (JEG-3) | Potency (OV90) | Potency (PA-1) | Potency (SKOV3) | Potency (Tov-21-G) | Potency (Tov112D)

C=CCc1ccc(O[C@@H]2O[C@H](CO[C@@H]3O[C@@H](C)[C@H](O)[C@@H](O)[C@H]3O)[C@@H](O)[C@H](O)[C@H]2O)cc1
inactive: Potency (Hek293T) | Potency (JEG-3) | Potency (OV90) | Potency (PA-1) | Potency (SKOV3) | Potency (Tov-21-G) | Potency (Tov112D)

C=C1CCC[C@]2(C)C[C@]3(O)OC(=O)C(C)=C3C[C@@H]12
inactive: Potency (Hek293T) | Potency (JEG-3) | Potency (OV90) | Potency (PA-1) | Potency (SKOV3) | Potency (Tov-21-G) | Potency (Tov112D)

CC(=O)OC[C@@]12[C@H](O)C[C@@H](C)[C@]3(C[C@@H](c4ccoc4)OC3=O)[C@H]1C[C@H](O)C[C@]21CO1
inactive: Potency (Hek293T) | Potency (JEG-3) | Potency (OV90) | Potency (PA-1) | Potency (SKOV3) | Potency (Tov-21-G) | Potency (Tov112D)

C=C(C(=O)OC)C1CCC2(C)C(O[C@@H]3O[C@H](CO)[C@@H](O)[C@H](O)[C@H]3O)CC(=O)C(C)C2C1O (stereo partly specified)
inactive: Potency (Hek293T) | Potency (JEG-3) | Potency (OV90) | Potency (PA-1) | Potency (SKOV3) | Potency (Tov-21-G) | Potency (Tov112D)

C[C@@H]1O[C@@H](O[C@H]2[C@H](O[C@H]3CC[C@@]4(C)C(CC[C@]5(C)C4CC=C4[C@@H]6CC(C)(C)CC[C@]6(C(=O)O)CC[C@]45C)[C@]3(C)CO)OC[C@H](O)[C@@H]2O)[C@H](O)[C@H](O[C@@H]2OC[C@@H](O)[C@H](O)[C@H]2O)[C@H]1O (stereo partly specified)
inactive: activity change, negative = cytotoxicity (Hek293T) -9.01% [at 11.6 µM] | activity change, negative = cytotoxicity (JEG-3) -2.58% [at 11.6 µM] | activity change, negative = cytotoxicity (OV90) -5.88% [at 11.6 µM] | activity change, negative = cytotoxicity (PA-1) -2.5% [at 11.6 µM] | activity change, negative = cytotoxicity (SKOV3) -0.901% [at 11.6 µM] | activity change, negative = cytotoxicity (Tov-21-G) -4.57% [at 11.6 µM] | activity change, negative = cytotoxicity (Tov112D) 4.64% [at 11.6 µM]
